Dicer inh – inhibitors of Dicer pre-microRNA processing, primary screen, biochemical, cat-ELCCA, chemiluminescence. actives 6% (n = 47,000). AID 1347074, 2019. Endoribonuclease Dicer (Homo sapiens), Q9UPY3. cat-ELCCA pre-miR-21 Dicer processing; stronger effect = higher value. z-score at 25 µM; in the data active means z-score above about 3, passing the limit was not always enough;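 further: plate controls were vehicle for no effect and no enzyme for full effect; higher signal means more uncleaved substrate so more Dicer inhibition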
Starred values were filed as active, the others as inactive. This excerpt belongs to a sample that is enriched for hits.

SMILES | Dicer inh
O=C(Nc1ncccn1)c1ccc(Cl)cc1 | -0.85
c1cnc(N2CCN(Cc3ccc4c(c3)OCO4)CC2)nc1 | 0.47
O=c1c2ccccc2cnn1-c1ccc(F)cc1 | 0.98
CN1CCc2c(sc3c2C(=O)NC(c2cccc(Br)c2)N3)C1 (configuration not stated) | 0.48
Cc1cc(C)c(S(=O)(=O)Nc2ccc(-c3cn4ccccc4n3)cc2)cc1C | 2.65
Cc1c(Cc2ccccc2Cl)c(NCCCn2ccnc2)n2c(nc3ccccc32)c1C#N | -0.6
O=C(Cn1nnc(COc2ccccc2Cl)n1)NNC(=O)Nc1ccc(Cl)cc1 | 2.21
COc1cccc(NC(=O)Nc2nnc(COc3ccccc3F)s2)c1 | 5*
COc1ccc(C2C3=C(CCCC3=O)N=C3c4ccccc4C(=O)C32)cc1 (configuration not stated) | 8.65*
CCOc1cccc(C2Nc3c(C)cccc3-c3cc(C)nn32)c1O (configuration not stated) | 2.69
O=C(O)Cc1sc(-c2ccc(Cl)cc2)nc1O | -0.27
CCCOc1ccc(N2C(=O)CC(SCCN)C2=O)cc1 (configuration not stated) | -0.11
COc1ccc(Oc2ccc(C(F)(F)F)cn2)cc1 | 0.39
O=C(CC1CC(=O)Oc2ccccc21)Nc1nccs1 (configuration not stated) | 3.83*
Cc1cc(C)nc(SCC(=O)c2cccs2)n1 | 2.44
COc1ccc(C2CC(C(F)(F)F)n3ncc(C(=O)NCC4CCCO4)c3N2)cc1OC (configuration not stated) | -0.63
CCOC(=O)c1c(NC(=O)c2ccco2)sc2c1CCC(C(C)(C)C)C2 (configuration not stated) | 0.15
CCOC(=O)COc1ccc2c(=O)c(Oc3ccc(OC)cc3)c(C(F)(F)F)oc2c1 | 0.34
C/C(Cc1ccccc1)=N\NC(=O)c1ccncc1 | -0.68
CCOC(=O)c1c(NC(=O)Cn2nc(C(F)(F)F)c3c2CCC3)sc(C)c1C | 0.42
CC1(C)CC(=O)C2=C(C1)Nc1c(ccc3ccccc13)C2c1ccc2c(c1)OCO2 (configuration not stated) | 0.31
Cc1nn(-c2ccccc2)c2c1C(c1ccc(OCc3ccccc3)cc1)C1=C(CC(C)(C)CC1=O)N2 (configuration not stated) | 0.82
CC[n+]1c(/C=C/C=C/C=C/N(C(C)=O)c2ccccc2)sc2ccccc21 | 0.9
O=C(O)c1c(C(F)(F)F)cc[nH]c1=O | -1.71
Cc1cc(N=CNOC(=O)c2nn(-c3ccccc3)nc2C)no1 | -0.95
SMILES | Dicer inh
Cn1c(/C=C/c2ccccc2)nc2ccccc21 | 3.73*
O=C(c1ccco1)N1CCN(Cc2c[nH]c3ccccc23)CC1 | 2.19
CCOc1cc(N2CCOCC2)c(OCC)cc1NS(=O)(=O)c1ccc(CC)cc1 | 2.56
COc1cc([N+](=O)[O-])ccc1N1CCCCC1 | -0.12
C=C1SC(=Nc2ccccc2Cl)N(C(=O)c2c(F)cccc2F)C12CCCCC2 | -1.04
CCOC(=O)CSc1nc2c(c(=O)[nH]1)C(c1ccc([N+](=O)[O-])cc1)C1=C(CC(C)(C)CC1=O)N2 (configuration not stated) | -0.25
CCCCCCc1c(O)nc(SCC(=O)O)[nH]c1=O | 5.67*
CCCC(=O)c1ccc(NC(C)=O)cc1O | 0.35
Cc1ccc(NC(=S)NC(C)(C)C)cc1F | 3.04*
Nc1nc(-c2ccc(Cl)cc2)nc2sc3c(c12)CCCCC3 | 0.21
O=C(Cn1nnc2sc3c(c2c1=O)CCCC3)Nc1ccc(F)c(Cl)c1 | 3.56*
CN(C)C(=O)c1ccc(-c2cc(C(F)(F)F)nn2C)s1 | -0.27
COC(=O)C1=C(C)N(Cc2cccnc2)C(=O)C1 | -0.1
Cc1ccc(Nc2nc(-c3c(C)nc4ccccn34)cs2)cc1 | 2.98
COc1ccc(NC(=O)c2cccc3c2-c2ccc(I)cc2C3)cc1 | -0.13
CC1=C(C(=O)OCC2CCCO2)C(c2coc3ccc(Cl)cc3c2=O)C2=C(CCCC2=O)N1 (configuration not stated) | 2.06
c1ccc(-c2noc(CCC3CCCCC3)n2)nc1 | -0.67
Cc1ccc(-c2cc3nccc(-c4cc(C)ccc4O)n3n2)cc1 | -2.04
C=CCOC(=O)C1=C(C)N=C2SCCC(=O)N2C1c1cccc(OC)c1 (configuration not stated) | -0.78
COc1ccc(C2C(C(=O)OC3CCCCC3)=C(C)NC3=C2C(=O)CCC3)cc1OC (configuration not stated) | -0.54
Nc1nnc(SCC(=O)Nc2nncs2)s1 | 3.11*
Cn1nc(C(F)(F)C(F)F)cc1-c1ccccc1O | 5.32*
CC(=O)OCCNc1cc(Cl)c2noc3c2c1C(=O)c1ccccc1-3 | 3.24*
O=C1C2C3c4ccccc4C(C(=O)O)(c4ccccc43)C2C(=O)N1c1ccccc1F (configuration not stated) | -1.11
O=C(c1nn2c(C(F)(F)F)cc(-c3ccc(F)cc3)nc2c1Cl)N1CCOCC1 | 4.19*
SMILES | Dicer inh
COC(=O)Cc1nc(NC(=O)c2cc(C)oc2C(F)(F)F)sc1C | 0.06
CCc1cnc(/N=C/NO)nc1-c1c(F)cccc1F | 0
CN(C)c1ccc(-c2nc3n(n2)C(c2ccc(F)cc2)C2=C(CC(C)(C)CC2=O)N3)cc1 (configuration not stated) | 4.63*
OC1CC(c2ccccc2)Oc2ccccc21 (configuration not stated) | -0.81
Cc1ccccc1OCc1nn2c(-c3ccccc3)nnc2s1 | 0.81
C/C(=N\Nc1c(Cl)cc(Cl)cc1Cl)c1oc(C)nc1C | 3.16*
